Test results as given in the supplement of paper PMC10849652.
Of roughly 7,900 targets only a part is listed; those with a hit were picked by preference. About 0.6% of all pairs of compound and target were hits. A number with no mark means an inactive call.

Legend:
Assay in all cases: log2 fold change, soluble protein after heating vs DMSO (PISA); higher = thermal stabilisation; K562 cells, 10 uM, 30 min; active = over 0.2 and 3.5 SD of the protein, either way, in both replicates (recomputed)
[1] = compound: CC[C@@H]1C(=O)N(C)c2cnc(Nc3ccc(C(=O)NC4CCN(C)CC4)cc3OC)nc2N1C1CCCC1
Procedure, shortened: (§1)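 Thermal stability values are relative to control samples and come from duplicates. They are expressed as log2 fold changes. For measurement, K562 cells (2×10^6 cells/mL) received 10 μM compound for 30 min, and aliquots were heated for 3 min over 48°C-58°C, pooled, and extracted at 4°C in PBS with 0.5% NP-40. Soluble protein, the supernatant after 21,000xg for 90 min, was quantified by TMTpro 16plex LC-MS/MS with equalised channel sums.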

volasertib = compound: CC[C@@H]1C(=O)N(C)c2cnc(Nc3ccc(C(=O)N[C@H]4CC[C@H](N5CCN(CC6CC6)CC5)CC4)cc3OC)nc2N1C(C)C [volasertib]
Procedure, shortened: as §1

[2] = compound: CC[C@H](C)N1C=C(C2=C(C=C(C=C21)C3=CN=C(C=C3)N4CCNCC4)C(=O)NCC5=C(C=C(NC5=O)C)C)C
Procedure, shortened: as §1

epoxomicin = compound: CC[C@H](C)[C@@H](C(=O)N[C@@H]([C@@H](C)O)C(=O)N[C@@H](CC(C)C)C(=O)[C@]1(CO1)C)NC(=O)[C@H]([C@@H](C)CC)N(C)C(=O)C [epoxomicin]
Procedure, shortened: as §1

[3] = compound: CCn1c(C(=O)N(C2CC2)C2CC2)cc2c3c(ncn3C)c(Nc3cc(C)n(C)n3)nc21
Procedure, shortened: as §1

[4] = compound: CCn1cc(-c2ccnc3[nH]c(-c4cccc(CN(C)C)c4)cc23)c(-c2ccc(NC(=O)N(C)C)cc2)n1
Procedure, shortened: as §1

[5] = compound: CN(C)CC(=O)Nc1ccc2[nH]c(=O)c3ccccc3c2c1
Procedure, shortened: as §1

rosiglitazone = compound: CN(CCOC1=CC=C(C=C1)C[C@H]2C(=O)NC(=O)S2)C3=CC=CC=N3 (racemic) [rosiglitazone]
Procedure, shortened: as §1

[6] = compound: CN1C2=C(C3=C1C(=O)N(N=C3)CC4=CC(=CC=C4)N)SC(=C2)S(=O)C
Procedure, shortened: as §1

[7] = compound: CN1CCC(CNc2ccc3ncc(-c4cccc(OC(F)(F)F)c4)n3n2)CC1
Procedure, shortened: as §1

saracatinib = compound: CN1CCN(CCOc2cc(OC3CCOCC3)c3c(Nc4c(Cl)ccc5c4OCO5)ncnc3c2)CC1 [saracatinib]
Procedure, shortened: as §1

sotrastaurin = compound: CN1CCN(c2nc(C3=C(c4c[nH]c5ccccc45)C(=O)NC3=O)c3ccccc3n2)CC1 [sotrastaurin]
Procedure, shortened: as §1

alvocidib = compound: CN1CC[C@H](c2c(O)cc(O)c3c(=O)cc(-c4ccccc4Cl)oc23)[C@H](O)C1 [alvocidib]
Procedure, shortened: as §1

Tubastatin A = compound: CN1CCc2c(c3ccccc3n2Cc2ccc(C(=O)NO)cc2)C1 [Tubastatin A]
Procedure, shortened: as §1

[8] = compound: CNC(=O)C1=CC=CC=C1NC2=NC(=NC=C2Cl)NC3=C(C=C(C=C3)N4CCOCC4)OC
Procedure, shortened: as §1

defactinib = compound: CNC(=O)c1ccc(Nc2ncc(C(F)(F)F)c(NCc3nccnc3N(C)S(C)(=O)=O)n2)cc1 [defactinib]
Procedure, shortened: as §1

rucaparib = compound: CNCc1ccc(-c2[nH]c3cc(F)cc4c3c2CCNC4=O)cc1 [rucaparib]
Procedure, shortened: as §1

[9] = compound: CNc1nc(-c2ccc3c(N)n[nH]c3c2)cc(N2C[C@@H](C(=O)NC3CCCCC3)CC[C@H]2C)n1
Procedure, shortened: as §1

encorafenib = compound: COC(=O)N[C@@H](C)CNc1nccc(-c2cn(C(C)C)nc2-c2cc(Cl)cc(NS(C)(=O)=O)c2F)n1 [encorafenib]
Procedure, shortened: as §1

[10] = compound: COC(=O)[C@H](CCSC)NC(=O)C1=C(C=C(C=C1)NC[C@H](CS)N)C2=CC=CC=C2
Procedure, shortened: as §1

Sequence of UniProt Q7Z4S6 (Q7Z4S6 whole entry, looked up): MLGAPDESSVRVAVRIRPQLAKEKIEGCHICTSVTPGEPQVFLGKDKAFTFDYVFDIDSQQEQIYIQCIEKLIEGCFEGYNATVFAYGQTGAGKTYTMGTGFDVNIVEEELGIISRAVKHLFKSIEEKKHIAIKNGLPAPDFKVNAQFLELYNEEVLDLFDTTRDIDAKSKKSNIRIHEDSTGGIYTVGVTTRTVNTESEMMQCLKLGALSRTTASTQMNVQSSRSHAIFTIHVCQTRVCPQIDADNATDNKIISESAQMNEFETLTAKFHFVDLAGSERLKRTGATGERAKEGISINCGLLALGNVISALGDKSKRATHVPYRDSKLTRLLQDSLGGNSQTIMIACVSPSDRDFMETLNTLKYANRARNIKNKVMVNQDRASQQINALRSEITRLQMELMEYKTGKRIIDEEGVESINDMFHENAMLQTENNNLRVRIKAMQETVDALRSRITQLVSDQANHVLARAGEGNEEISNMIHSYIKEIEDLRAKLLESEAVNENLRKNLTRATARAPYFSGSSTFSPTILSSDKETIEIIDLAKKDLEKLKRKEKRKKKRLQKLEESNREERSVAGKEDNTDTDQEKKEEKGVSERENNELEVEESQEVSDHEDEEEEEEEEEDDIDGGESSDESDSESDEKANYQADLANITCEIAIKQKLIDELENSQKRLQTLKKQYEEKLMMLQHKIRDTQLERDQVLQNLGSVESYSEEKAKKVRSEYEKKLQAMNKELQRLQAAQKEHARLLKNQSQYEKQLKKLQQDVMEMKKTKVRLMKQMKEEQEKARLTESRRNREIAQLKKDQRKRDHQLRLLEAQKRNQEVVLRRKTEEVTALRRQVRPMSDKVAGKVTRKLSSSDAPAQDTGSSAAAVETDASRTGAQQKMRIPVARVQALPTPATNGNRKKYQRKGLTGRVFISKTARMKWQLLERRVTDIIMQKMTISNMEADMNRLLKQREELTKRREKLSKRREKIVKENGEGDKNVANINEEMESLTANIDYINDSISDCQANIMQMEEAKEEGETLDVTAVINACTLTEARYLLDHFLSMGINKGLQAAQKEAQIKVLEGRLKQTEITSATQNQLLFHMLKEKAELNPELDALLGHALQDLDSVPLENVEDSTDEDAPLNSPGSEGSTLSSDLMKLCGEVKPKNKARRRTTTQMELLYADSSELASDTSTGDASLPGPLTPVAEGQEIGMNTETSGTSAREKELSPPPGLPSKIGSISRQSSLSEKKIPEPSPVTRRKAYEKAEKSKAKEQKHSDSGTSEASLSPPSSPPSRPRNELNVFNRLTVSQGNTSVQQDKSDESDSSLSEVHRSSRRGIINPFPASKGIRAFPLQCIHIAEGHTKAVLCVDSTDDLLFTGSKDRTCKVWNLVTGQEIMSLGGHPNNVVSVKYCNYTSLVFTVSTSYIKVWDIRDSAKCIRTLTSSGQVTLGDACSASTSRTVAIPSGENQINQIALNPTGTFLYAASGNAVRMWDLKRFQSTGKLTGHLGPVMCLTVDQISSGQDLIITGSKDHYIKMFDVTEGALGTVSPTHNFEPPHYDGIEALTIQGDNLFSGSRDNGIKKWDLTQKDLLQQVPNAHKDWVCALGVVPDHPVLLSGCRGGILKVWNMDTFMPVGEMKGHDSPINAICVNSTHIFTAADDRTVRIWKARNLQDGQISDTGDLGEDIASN
Sequence of UniProt Q9H3U5 (Q9H3U5 whole entry, looked up): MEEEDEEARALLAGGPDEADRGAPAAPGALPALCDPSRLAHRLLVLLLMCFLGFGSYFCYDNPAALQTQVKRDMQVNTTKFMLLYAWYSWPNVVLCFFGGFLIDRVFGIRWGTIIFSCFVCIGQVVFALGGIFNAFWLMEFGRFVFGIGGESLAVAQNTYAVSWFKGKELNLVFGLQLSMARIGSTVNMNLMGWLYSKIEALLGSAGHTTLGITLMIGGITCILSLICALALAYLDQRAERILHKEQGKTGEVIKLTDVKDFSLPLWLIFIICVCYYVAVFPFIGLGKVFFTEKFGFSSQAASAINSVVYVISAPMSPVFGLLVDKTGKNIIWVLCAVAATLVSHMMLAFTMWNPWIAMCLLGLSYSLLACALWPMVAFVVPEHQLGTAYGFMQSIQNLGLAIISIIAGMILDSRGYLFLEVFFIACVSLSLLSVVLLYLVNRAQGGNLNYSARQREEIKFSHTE
Sequence of UniProt Q16644 (Q16644 whole entry, looked up): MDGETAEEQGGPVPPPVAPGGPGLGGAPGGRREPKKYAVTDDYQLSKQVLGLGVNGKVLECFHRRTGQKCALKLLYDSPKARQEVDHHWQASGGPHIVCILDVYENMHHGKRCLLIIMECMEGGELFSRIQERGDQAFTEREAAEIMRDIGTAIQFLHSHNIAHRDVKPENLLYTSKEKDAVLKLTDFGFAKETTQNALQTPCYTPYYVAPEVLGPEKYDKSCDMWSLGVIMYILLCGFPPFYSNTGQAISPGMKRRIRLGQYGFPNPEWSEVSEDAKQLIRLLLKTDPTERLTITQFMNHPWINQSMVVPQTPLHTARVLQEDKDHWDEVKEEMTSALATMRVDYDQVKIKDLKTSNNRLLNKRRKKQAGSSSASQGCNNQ
Sequence of UniProt Q9H1H9 (Q9H1H9 whole entry, looked up): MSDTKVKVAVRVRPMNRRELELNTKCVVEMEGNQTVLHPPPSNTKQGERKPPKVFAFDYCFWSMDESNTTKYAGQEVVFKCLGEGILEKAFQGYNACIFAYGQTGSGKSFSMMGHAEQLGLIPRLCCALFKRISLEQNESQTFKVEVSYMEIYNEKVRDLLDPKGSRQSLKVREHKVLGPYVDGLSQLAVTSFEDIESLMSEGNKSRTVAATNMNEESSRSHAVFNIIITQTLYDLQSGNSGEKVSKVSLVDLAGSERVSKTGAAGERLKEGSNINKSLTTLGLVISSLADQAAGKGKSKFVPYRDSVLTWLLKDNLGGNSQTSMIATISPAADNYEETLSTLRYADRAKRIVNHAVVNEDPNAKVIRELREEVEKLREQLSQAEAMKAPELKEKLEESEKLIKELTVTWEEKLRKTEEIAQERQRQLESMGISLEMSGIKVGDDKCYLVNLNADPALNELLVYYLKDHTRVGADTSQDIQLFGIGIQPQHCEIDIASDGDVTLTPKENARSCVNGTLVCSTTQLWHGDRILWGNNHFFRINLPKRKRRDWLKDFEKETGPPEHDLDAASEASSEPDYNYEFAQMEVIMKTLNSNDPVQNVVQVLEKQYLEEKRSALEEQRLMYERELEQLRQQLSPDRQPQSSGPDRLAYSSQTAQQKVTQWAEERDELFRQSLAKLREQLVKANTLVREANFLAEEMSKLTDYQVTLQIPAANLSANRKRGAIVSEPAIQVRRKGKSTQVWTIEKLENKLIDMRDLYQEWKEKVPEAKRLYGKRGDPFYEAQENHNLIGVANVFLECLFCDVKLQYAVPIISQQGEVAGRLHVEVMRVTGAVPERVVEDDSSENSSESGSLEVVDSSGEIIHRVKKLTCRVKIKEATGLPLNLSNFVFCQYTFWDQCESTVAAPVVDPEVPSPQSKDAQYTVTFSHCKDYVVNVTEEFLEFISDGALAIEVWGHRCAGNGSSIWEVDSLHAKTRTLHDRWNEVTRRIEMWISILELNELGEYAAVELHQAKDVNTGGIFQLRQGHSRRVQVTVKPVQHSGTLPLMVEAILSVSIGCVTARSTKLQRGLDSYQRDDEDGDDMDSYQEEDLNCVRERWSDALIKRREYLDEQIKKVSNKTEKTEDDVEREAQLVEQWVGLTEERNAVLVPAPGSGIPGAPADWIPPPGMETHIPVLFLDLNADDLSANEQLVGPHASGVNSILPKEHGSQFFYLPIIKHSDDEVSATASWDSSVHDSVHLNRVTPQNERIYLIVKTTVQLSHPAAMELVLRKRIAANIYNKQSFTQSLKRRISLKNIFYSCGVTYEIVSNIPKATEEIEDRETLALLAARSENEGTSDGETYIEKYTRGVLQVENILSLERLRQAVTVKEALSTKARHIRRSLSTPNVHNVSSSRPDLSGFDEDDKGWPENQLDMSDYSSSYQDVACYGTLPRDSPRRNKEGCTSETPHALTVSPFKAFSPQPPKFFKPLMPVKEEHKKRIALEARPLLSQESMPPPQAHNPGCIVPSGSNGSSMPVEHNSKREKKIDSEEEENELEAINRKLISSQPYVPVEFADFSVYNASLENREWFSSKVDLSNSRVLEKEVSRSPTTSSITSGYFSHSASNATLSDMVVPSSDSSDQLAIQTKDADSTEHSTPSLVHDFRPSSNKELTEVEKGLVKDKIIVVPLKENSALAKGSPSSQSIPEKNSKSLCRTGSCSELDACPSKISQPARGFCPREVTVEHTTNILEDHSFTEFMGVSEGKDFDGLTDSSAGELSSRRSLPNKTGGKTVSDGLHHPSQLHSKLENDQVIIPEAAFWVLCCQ
Sequence of UniProt Q9NYL2 (Q9NYL2 whole entry, looked up): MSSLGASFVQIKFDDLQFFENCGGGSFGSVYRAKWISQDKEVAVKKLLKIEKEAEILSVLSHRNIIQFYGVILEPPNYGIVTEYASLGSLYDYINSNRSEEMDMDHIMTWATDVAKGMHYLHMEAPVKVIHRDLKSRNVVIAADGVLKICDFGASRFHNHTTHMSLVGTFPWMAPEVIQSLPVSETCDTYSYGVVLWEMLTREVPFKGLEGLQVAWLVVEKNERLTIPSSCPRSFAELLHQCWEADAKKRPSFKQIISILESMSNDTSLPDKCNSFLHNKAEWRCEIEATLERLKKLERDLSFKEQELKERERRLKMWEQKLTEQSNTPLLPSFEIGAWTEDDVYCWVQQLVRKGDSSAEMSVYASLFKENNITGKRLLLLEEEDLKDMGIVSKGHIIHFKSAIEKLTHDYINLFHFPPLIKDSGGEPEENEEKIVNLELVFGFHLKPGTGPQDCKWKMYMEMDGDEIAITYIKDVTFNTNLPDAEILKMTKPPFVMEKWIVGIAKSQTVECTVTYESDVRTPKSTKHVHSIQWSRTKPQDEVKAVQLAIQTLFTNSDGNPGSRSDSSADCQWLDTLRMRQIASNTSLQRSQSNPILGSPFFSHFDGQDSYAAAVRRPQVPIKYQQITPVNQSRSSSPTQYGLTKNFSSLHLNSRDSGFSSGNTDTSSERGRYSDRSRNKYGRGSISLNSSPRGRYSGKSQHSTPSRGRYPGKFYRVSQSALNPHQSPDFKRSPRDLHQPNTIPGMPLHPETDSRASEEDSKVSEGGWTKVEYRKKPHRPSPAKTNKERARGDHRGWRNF

| Target | log2 fold change [1] | log2 fold change (volasertib) | log2 fold change [2] | log2 fold change (epoxomicin) | log2 fold change [3] | log2 fold change [4] | log2 fold change [5] | log2 fold change (rosiglitazone) | log2 fold change [6] | log2 fold change [7] | log2 fold change (saracatinib) | log2 fold change (sotrastaurin) | log2 fold change (alvocidib) | log2 fold change (Tubastatin A) | log2 fold change [8] | log2 fold change (defactinib) | log2 fold change (rucaparib) | log2 fold change [9] | log2 fold change (encorafenib) | log2 fold change [10] |
| --- | --- | --- | --- | --- | --- | --- | --- | --- | --- | --- | --- | --- | --- | --- | --- | --- | --- | --- | --- | --- |
| LMNB2 (UniProt Q03252) | 0.027 | -0.077 | 0.024 | 0.028 | -0.061 | 0.043 | -0.033 | -0.005 | -0.01 | 0.014 | -0.031 | -0.127 | -0.02 | 0.02 | 0.027 | -0.201 | -0.085 | -0.073 | -0.009 | 0.049 |
| KIAA1324L (UniProt A8MWY0) | -0.312 (active) | -0.293 (active) | -0.012 | 0.015 | 0.011 | -0.019 | 0.091 | 0.111 | -0.112 | -0.14 | 0.018 | 0.014 | -0.056 | -0.017 | -0.014 | 0.033 | -0.021 | 0.023 | 0.015 | 0.006 |
| MED1 (UniProt Q15648) | 0.073 | 0.077 | 0.076 | -0.051 | -0.001 | -0.04 | -0.054 | 0.001 | 0.024 | -0.025 | 0.001 | -0.092 | -0.11 | -0.025 | 0.042 | -0.005 | 0.067 | -0.045 | 0.009 | 0.033 |
| MAP4 (UniProt E7EVA0) | 0.079 | 0.246 | 0.036 | -0.113 | -0.004 | 0.068 | -0.021 | -0.206 | 0.131 | 0.152 | 0.03 | -0.015 | 0.127 | 0.041 | -0.059 | 0.099 | 0.209 | 0.043 | 0.017 | 0.032 |
| IMMT isoform 2 (UniProt Q16891) | -0.043 | -0.046 | -0.002 | -0.052 | 0.074 | -0.031 | 0.086 | -0.009 | 0.067 | 0.249 | -0.069 | -0.036 | -0.071 | -0.076 | 0.131 | 0.029 | 0.023 | -0.111 | 0.017 | 0.067 |
| KIF13A (UniProt Q9H1H9) | 0.007 | -0.041 | -0.003 | 0.004 | -0.05 | -0.068 | -0.026 | 0.068 | -0.012 | 0.039 | 0.063 | 0.041 | -0.01 | 0.028 | 0.1 | -0.026 | 0.008 | -0.093 | -0.025 | 0.034 |
| MAPKAPK3 (UniProt Q16644) | -0.084 | 0.036 | 0.003 | 0.064 | 0.048 | 0.016 | -0.015 | 0.004 | -0.14 | -0.049 | 0.134 | -0.117 | 0.011 | -0.077 | 0.117 | -0.051 | -0.023 | 0.011 | 0.106 | -0.01 |
| KIF21A isoform 4 (UniProt Q7Z4S6) | 0.073 | -0.019 | 0.038 | 0.066 | -0.037 | -0.121 | 0.013 | 0.033 | 0.054 | 0.076 | 0.001 | -0.006 | 0.134 | 0.094 | 0.001 | 0.016 | 0.109 | 0.077 | 0.175 | -0.072 |
| KPNA4 (UniProt O00629) | -0.008 | -0.251 | 0.033 | -0.008 | 0.038 | 0.029 | 0 | 0.01 | -0.066 | -0.052 | 0.013 | 0.032 | -0.085 | -0.017 | -0.052 | -0.095 | -0.117 | 0 | 0.016 | 0.015 |
| MAIP1 (UniProt Q8WWC4) | -0.086 | -0.098 | -0.023 | -0.068 | 0.034 | -0.015 | 0.026 | -0.001 | -0.052 | -0.396 (active) | 0.03 | 0.06 | -0.058 | 0.028 | 0.002 | -0.054 | -0.039 | -0.04 | 0.048 | 0.008 |
| KIF11 (UniProt P52732) | 0.016 | -0.42 | 0.081 | -0.032 | -0.076 | 0.023 | 0.041 | 0.031 | 0.182 | 0.022 | -0.059 | -0.2 | 0.041 | 0.05 | 0.275 | 0.017 | 0.183 | 0.088 | 0.174 | -0.055 |
| KDM1A isoform 2 (UniProt O60341) | 0.135 | -0.028 | 0.06 | 0.101 | -0.053 | -0.111 | 0.006 | 0.099 | -0.001 | -0.091 | -0.061 | -0.139 | -0.108 | 0.127 | -0.032 | -0.065 | 0.14 | 0.021 | 0.052 | -0.032 |
| MFSD1 isoform 6 (UniProt Q9H3U5) | -0.022 | 0.053 | -0.01 | 0 | -0.023 | -0.069 | -0.025 | -0.016 | – | -0.012 | – | -0.041 | 0.022 | -0.039 | 0.066 | 0.046 | -0.014 | – | -0.028 | -0.004 |
| MAP3K20 (UniProt Q9NYL2) | 0.038 | -0.026 | 0.08 | 0.008 | 0.011 | -0.016 | -0.02 | 0.035 | 0.126 | -0.12 | -0.106 | 0.055 | 0.065 | 0.004 | 0.054 | -0.018 | 0.002 | 0.01 | 0.02 | -0.034 |
| MAP3K7 (UniProt O43318) | -0.015 | -0.369 (active) | -0.008 | 0.018 | 0.032 | 0.043 | 0.046 | 0.079 | 0.079 | -0.093 | -0.07 | -0.146 | -0.072 | 0.054 | 0.023 | -0.023 | 0.099 | -0.035 | 0.1 | -0.011 |
| LAMP2 isoform 2 (UniProt P13473) | -0.137 | -0.081 | -0.078 | -0.016 | 0.028 | -0.01 | 0.012 | -0.035 | -0.112 | -0.485 (active) | 0.24 | – | -0.026 | 0.021 | 0.027 | 0.078 | 0.024 | -0.192 | 0.043 | -0.017 |
